# Assay outcomes from PubChem.
# PrPC surface inh = cell surface PrPC inhibition, primary TR-FRET screen; P04156; TR-FRET read-out; inhibition, % at 13.8 µM; hit rate 0.43% among 370,000; AID 720596; in the data active means inhibition above about 24%; further: 0% = median of the test wells and 100% = reference compound wells
# Vc quorum ag = inducers of Vibrio cholerae quorum light production without autoinducers. V. cholerae BH1578 lux reporter, luminescence, 6 h. activation, % at 18.7 µM. hit rate 0.16% among 350,000. AID 588436; in the data active means activation mostly above about 9.7%, no sharp cut-off
# MazEF act = increases E. coli MazEF RNase cleavage of RNA; P0AE70; AID 504720; hit rate 0.32% among 350,000; FAM/BHQ RNA-DNA oligo cleavage fluorescence, 5 h; activation, % at 20 µM; in the data active means activation above about 50%
# Target sequence (P0AE70 whole entry, looked up): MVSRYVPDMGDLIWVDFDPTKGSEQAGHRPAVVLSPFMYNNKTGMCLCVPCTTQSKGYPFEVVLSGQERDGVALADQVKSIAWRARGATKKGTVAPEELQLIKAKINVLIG
# Yp Topo-I inh = inhibitors of Yersinia pestis topoisomerase I; Y. pestis Topo-I cleavage product accumulation, plate reader; hit rate 0.064% among 360,000; activity, % at 10 µM; in the data active means activity above about 50%, passing the limit was not always enough
# CCHFV vOTU inh = CCHFV vOTU protease inhibition. inhibition, % at 11.5 µM. AID 651958. hit rate 0.55% among 370,000. Pep-AMC fluorescence; in the data active means inhibition above about 30%; further: 0% = vehicle wells with enzyme and 100% = no enzyme wells
# VHR inh abs = inhibitors of human VHR1 phosphatase (DUSP3); inhibition, % at 13.3 µM; hit rate 0.52% among 290,000; recombinant VHR phosphatase, pNPP absorbance; P51452; in the data active means inhibition above about 50%
# Target sequence (P51452 whole entry, looked up): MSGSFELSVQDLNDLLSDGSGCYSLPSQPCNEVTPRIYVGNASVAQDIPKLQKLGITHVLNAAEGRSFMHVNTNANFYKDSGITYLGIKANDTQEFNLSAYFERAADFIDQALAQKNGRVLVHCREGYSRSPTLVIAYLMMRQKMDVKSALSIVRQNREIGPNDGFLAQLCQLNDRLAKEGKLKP
# * = called active by the depositor; i = inactive; . = no result given; + = active, no number. The list is not random: actives were taken first. Their share in the collection is about 1.8%.
SMILES,PrPC surface inh,Vc quorum ag,MazEF act,Yp Topo-I inh,CCHFV vOTU inh,VHR inh abs
CC(Sc1ccccc1)C(=O)NN=C1CCCCCC1 (centres undefined),-3,-2,3,2,9,-15
Clc1ccc(N2CCN(c3ncnc4c3oc3ccccc34)CC2)cc1,0,5,15,5,0,50*
Cc1cc(C)c(S(=O)(=O)/N=C2\C=C(NS(=O)(=O)c3ccccc3)C(=O)c3ccccc32)c(C)c1,4,0,0,-2,20,-4
CC(C)(C)NC(=O)C(c1ccncc1)N(Cc1cccs1)C(=O)Cn1nnc(-c2ccc(F)cc2)n1 (centres undefined),10,0,-4,3,9,53*
O=C(Nc1ccc(Cl)cn1)Nc1ccc(Cl)cn1,-4,0,-19,0,-9,17
Cc1ccc(-c2ccc(/C=N/N=C3/NC(=O)C(CC(=O)O)S3)o2)c([N+](=O)[O-])c1 (centres undefined),-8,0,12,6,16,-37
Cc1ccccc1NC(=S)NCc1ccc2c(c1)cc(C)n2C,13,0,9,13,-1,-7
Cc1ccc(-c2cc(-c3ccccc3)nc(N)c2C#N)o1,-11,i,83*,6,-126,26
CCCCC(CC)C(=O)Nc1ccc(C)c(O)c1 (centres undefined),-10,0,3,-1,0,53*
CC(C)C[C@@H]1COc2cccc(N3CCSCC3)c2S(=O)(=O)N1C,4,.,.,.,0,.
O=[N+]([O-])c1ccc(NC2CCCC2)c2ccncc12,.,0,62*,-12,.,26
CN(C)CCCNC(=S)N(CCCO)Cc1cc2cc3c(cc2[nH]c1=O)OCO3,5,i,6,4,-5,20
Fc1ccc(-c2nc3c(Cl)cc(C(F)(F)F)cn3c2Cc2cccc(F)c2)cc1,2,.,.,.,-3,.
COc1ccc(NC(=O)C2CC2)cc1-n1cnnn1,5,0,1,3,14,18
COc1ccc(C(=O)/C(C#N)=N/Nc2ccc([N+](=O)[O-])cc2)cc1,2,i,3,1,-7,71*
Cc1ccc(S(=O)(=O)NN)c(C)c1N1CCCC1=O,-1,i,165*,-4,-11,29
CC(C)(C)C(=O)c1sc2nc(-c3cccs3)cc(C(F)(F)F)c2c1N,0,0,+,-8,-36,0
CCN(C(=O)C(C)Sc1ccc(S(=O)(=O)N2CCOCC2)cn1)c1ccccc1 (centres undefined),-7,-3,3,17,2,.
COC1=C(Nc2ccc(OC)cc2)C(=O)C(OC)=C(Nc2ccc(OC)cc2)C1=O,-4,1,8,1,-5,.
Cc1ccc2c(c1)=N/C(=N\c1[nH]c(O)c3ccccc13)N=2,5,i,58*,-6,11,.
COc1cc2[nH]cc(C(=O)NCCc3ccccc3)c(=O)c2cc1OC,8,i,-5,6,-14,-18
CCCCCCCCCCCCCCCC[n+]1ccc(/C=N/O)cc1,31*,3,4,9,56*,-7
CCCS(=O)(=O)n1nc(-c2ccccc2)cc1N,-3,0,7,3,5,54*
COc1cc2c(ccc3cc(OC)c(OC)c(O)c32)cc1O,4,0,6,-6,-1,53*
C/C(=N\NC(=S)NCCc1ccccc1)c1cccs1,-5,0,-16,30,7,-4
SMILES,PrPC surface inh,Vc quorum ag,MazEF act,Yp Topo-I inh,CCHFV vOTU inh,VHR inh abs
O=C(O)c1ccc(N2CCS(=O)(=O)CC2)cc1,-10,-1,1,7,-5,20
CCOC(=O)C1CCN(S(=O)(=O)c2c[nH]c(=O)[nH]c2=O)CC1,6,-1,-1,-7,-5,.
COc1ccc(-c2nn(CC(=O)Nc3ccc(Cl)c(Cl)c3)c(=O)c3ccccc23)cc1,-4,1,-12,-8,9,52*
Cc1ccc(/C=N/Nc2ccnc3cc(Cl)ccc23)c(C)c1,6,i,17,-12,6,87*
COC(=O)[C@]12C[C@H](CC(=O)N3CCN(C(=O)c4ccco4)CC3)C(=O)N(CCc3ccc(OC)c(OC)c3)C1=C[C@H](COCc1ccccc1)O[C@@H]2C,3,.,.,.,6,.
Nc1c(C(=O)Nc2ccccc2)sc2nc3c(c(-c4ccco4)c12)CCC3,-10,-6,87*,2,8,10
Cc1ccc(NC(=O)CC2(CC(=O)O)CCCC2)cc1,7,0,7,3,-10,57*
O=C(Nc1ccc2nc(-c3ccccc3)[nH]c2c1)c1ccco1,-12,-1,5,4,-3,6
Cc1ccc(S(=O)(=O)n2ccc3c(OCCOCCSCC(NC(=O)OC(C)(C)C)C(=O)O)cccc32)cc1 (centres undefined),-5,-18,-2,8,38*,11
O=c1[nH]c2ccc(S(=O)(=O)N3CCCC3)cc2o1,8,.,.,.,4,.
COc1cc(CNc2ncnc3c2ncn3[C@H]2CN(CCN3CCOCC3)C[C@@H](CO)O2)cc(OC)c1OC,-3,0,.,2,-2,.
COc1cccc(CN2CC(C(=O)N3CCOCC3)CCC2=O)c1 (centres undefined),-2,7,9,-2,13,53*
Cc1cc(NC(=O)/C(C#N)=C/c2ccc(-c3ccc(SC(F)F)cc3)o2)n(-c2ccccc2)n1,1,0,405*,2,-2,8
CN(CCO)C1CN(Cc2cn(Cc3ccccc3F)nn2)S(=O)(=O)C1 (centres undefined),7,.,.,.,-7,.
Cc1ccccc1C(=O)Nc1cccc(NC(=S)NC(=O)c2cccs2)c1,5,+,-6,3,14,14
CN(C)c1cccc(/C=C2\CC3(OC(=O)c4ccccc4)CCCN2C3)c1 (centres undefined),-1,.,.,.,13,.
COC(=O)[C@]12C[C@H](CC(=O)NCCCCc3ccccc3)C(=O)N(Cc3cccc4ccccc34)C1=C[C@H](C(C)C)O[C@@H]2C1CC1,3,.,.,.,29,.
CC1(C)NC(=O)N(CC(O)COc2ccc(-c3ccccc3)cc2)C1=O (centres undefined),-3,0,-4,-1,7,21
O=C(Nc1ccccc1)N(CCN1CCOCC1)Cc1cccc(Cl)c1,1,i,1,73*,4,24
CC(=O)Nc1ccc(S(=O)(=O)O)c(OC(C)=O)c1,-7,i,3,2,7,.
COCCn1c(SCC(=O)Nc2cccc(F)c2)nc2c([nH]c3ccccc32)c1=O,-3,i,-10,0,-1,0
COc1cc(C(=O)NCC(=O)Nc2ccc(F)c(F)c2)ccc1OCC(=O)N1CCOCC1,-8,-1,1,-6,16,.
COc1cccc(-c2nnc(SCC(=O)Nc3ccc(Oc4ccccc4)cc3)n2Cc2ccco2)c1,-1,.,.,.,8,.
O=C(OCc1ccccc1)N1CCC2CC1c1c(Cl)cccc12 (centres undefined),-5,1,-8,59*,6,.
COc1ccc(C(=O)NCC2CCN(C(=O)C(=O)c3cccs3)CC2)c(OC)c1,-2,.,.,.,0,.
